Experimental findings from PubChem BioAssay (NCI) are described below.

About 79,000 compounds went through this panel and 15% of them were active in at least one assay; those are over-represented in the sample as a whole. Values without a mark were called inactive. Calls of active or inactive are those of the source. No stated cut-off is given here; in the data, active means growth inhibition above about 70%; inactive means the rest.

Test [1] is described as follows: NCI Yeast Anticancer Drug Screen. Data for the rad50 strain (AID 155).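 Further: 0% = growth of vehicle-only cultures of the same strain.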 The conditions noted are these: S. cerevisiae rad50 strain growth inhibition, stronger effect = higher value. The method in brief: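 Growth of the mutant yeast was measured after compound exposure and referenced to vehicle-treated cultures.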
Test [2] can be described thus: NCI Yeast Anticancer Drug Screen. Data for the mec2-1 strain (AID 157). The conditions noted are these: S. cerevisiae mec2-1 strain, stronger effect = higher value. The procedure, abridged: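 Vehicle-treated cultures served as reference for growth inhibition of compound-exposed mec2-1 yeast.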
A short description of test [3]: NCI Yeast Anticancer Drug Screen. Data for the sgs1 mgt1 strain (AID 161).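 Further: 0% = growth of cultures given vehicle only.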 To be noted: S. cerevisiae sgs1 mgt1 strain, stronger effect = higher value. The method in brief:
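Genetically altered yeast, compound exposure, growth inhibition relative to vehicle.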

Test [4] can be described thus: NCI Yeast Anticancer Drug Screen. Data for the cln2 rad14 strain (AID 165).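 Further: 0% = growth equal to vehicle treated cultures.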 To be noted: S. cerevisiae cln2 rad14 strain, stronger effect = higher value. The method in brief: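 Each compound was tested on cln2 rad14 yeast. Inhibition of growth was calculated against vehicle-exposed controls.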
Test [5] can be described thus: NCI Yeast Anticancer Drug Screen. Data for the bub3 strain (AID 167). The conditions noted are these: S. cerevisiae bub3 mutant strain, stronger effect = higher value. The method in brief:
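Whole-cell yeast assay. The mutant strain was incubated with compounds, and growth inhibition was determined by comparison with vehicle-treated cells.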

A short description of test [6]: NCI Yeast Anticancer Drug Screen. Data for the mlh1 rad18 strain (AID 175). The conditions noted are these: S. cerevisiae mlh1 rad18 strain growth inhibition, stronger effect = higher value. The procedure, abridged:
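Vehicle-treated cultures served as the reference for growth inhibition in a yeast strain carrying DNA damage repair alterations exposed to each compound.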

Setting [7] is: at 5.0 µM (retest, dose inferred, filed as 0.5).
The mark [8] stands for this setting: at 50.0 µM (retest, dose inferred, filed as 5.0).

Take `O=NNc1nc(-c2ccccn2)nc2ccccc12`: the growth inhibition in test [1] (setting [7]) was -7%; in test [1] (setting [8]) it was 96% (active); in test [1] (at 50.0 µM), 96.5% (active); in test [2] (setting [7]), 7%; in test [2] (setting [8]) it was 99% (active); in test [2] (at 50.0 µM), 97.9% (active). The growth inhibition is -4% in test [3] (setting [7]); 97% (active) in test [3] (setting [8]); 98.2% (active) in test [3] (at 50.0 µM); -2% in test [4] (setting [7]); 92% (active) in test [4] (setting [8]); 41.2% in test [4] (at 50.0 µM). Moreover, the growth inhibition was -14% in test [5] (setting [7]); 98% (active) in test [5] (setting [8]); 19.9% in test [5] (at 50.0 µM); 1% in test [6] (setting [7]); 99% (active) in test [6] (setting [8]); 98.5% (active) in test [6] (at 50.0 µM).

For `CN(C)CC(=O)OCC[N+](C)(C)C`, the growth inhibition is -3% in test [1] (setting [7]); -2% in test [1] (setting [8]); -22.1% in test [1] (at 50.0 µM); -6% in test [2] (setting [7]); -5% in test [2] (setting [8]); -15.1% in test [2] (at 50.0 µM). Besides, the growth inhibition is -3% in test [3] (setting [7]); -3% in test [3] (setting [8]); -12.7% in test [3] (at 50.0 µM); -15% in test [4] (setting [7]); -10% in test [4] (setting [8]); 56.4% in test [4] (at 50.0 µM). For the same compound, the growth inhibition in test [5] (setting [7]) was 6%; in test [5] (setting [8]) it was 30%; in test [5] (at 50.0 µM), 15.4%; in test [6] (setting [7]), -4%; in test [6] (setting [8]) it was 1%; in test [6] (at 50.0 µM), -15.9%.

`O=C1c2cccc3cc([N+](=O)[O-])cc(c23)C(=O)N1O`: the growth inhibition is 34% in test [1] (setting [7]); 56% in test [1] (setting [8]); 82.7% (active) in test [1] (at 50.0 µM); 15% in test [2] (setting [7]); 32% in test [2] (setting [8]); 91.3% (active) in test [2] (at 50.0 µM). In addition, the growth inhibition in test [3] (setting [7]) was 13%; in test [3] (setting [8]), 37%; in test [3] (at 50.0 µM) it was 81.2% (active); in test [4] (setting [7]), 20%; in test [4] (setting [8]) it was 35%; in test [4] (at 50.0 µM), 32.4%. Moreover, the growth inhibition in test [5] (setting [7]) is 18%; in test [5] (setting [8]), 64%; in test [5] (at 50.0 µM), 70.5% (active); in test [6] (setting [7]) it was 31%; in test [6] (setting [8]), 71% (active); in test [6] (at 50.0 µM), 80.7% (active).

`OC1CCC(COC(c2ccccc2)(c2ccccc2)c2ccccc2)O1` (stereo not given): the growth inhibition was -8% in test [1] (setting [7]); 98% (active) in test [1] (setting [8]); 98.6% (active) in test [1] (at 50.0 µM); 5% in test [2] (setting [7]); 99% (active) in test [2] (setting [8]); 98.5% (active) in test [2] (at 50.0 µM). Also, the growth inhibition in test [3] (setting [7]) was -19%; in test [3] (setting [8]), 99% (active); in test [3] (at 50.0 µM) it was 98% (active); in test [4] (setting [7]), 5%; in test [4] (setting [8]), 98% (active); in test [4] (at 50.0 µM), 98.2% (active). For the same compound, the growth inhibition is 4% in test [5] (setting [7]); 96% (active) in test [5] (setting [8]); 99% (active) in test [5] (at 50.0 µM); 0% in test [6] (setting [7]); 99% (active) in test [6] (setting [8]); 98.1% (active) in test [6] (at 50.0 µM).

Take `CC(=O)NNc1nc(C)c(C(=O)NNC(=O)C(=O)Nc2ccc(Cl)cc2Cl)s1`: the growth inhibition in test [1] (setting [7]) was 1%; in test [1] (setting [8]), 82% (active); in test [1] (at 50.0 µM), 54.6%; in test [2] (setting [7]) it was 1%; in test [2] (setting [8]), 94% (active); in test [2] (at 50.0 µM), 39.4%. Moreover, the growth inhibition in test [3] (setting [7]) is 5%; in test [3] (setting [8]), 87% (active); in test [3] (at 50.0 µM), 53.2%; in test [4] (setting [7]) it was -4%; in test [4] (setting [8]) it was 85% (active); in test [4] (at 50.0 µM) it was -38.2%. Besides, the growth inhibition in test [5] (setting [7]) was 5%; in test [5] (setting [8]), 89% (active); in test [5] (at 50.0 µM), 45.4%; in test [6] (setting [7]) it was -2%; in test [6] (setting [8]) it was 89% (active); in test [6] (at 50.0 µM), 73.9% (active).

Regarding `C/C(=N\NC(=O)C[n+]1ccccc1)c1sc(-c2nc(C)c(/C(C)=N/NC(=O)C[n+]3ccccc3)s2)nc1C`, the growth inhibition was 95% (active) in test [1] (setting [7]); 97% (active) in test [1] (setting [8]); 97.2% (active) in test [1] (at 50.0 µM); 97% (active) in test [2] (setting [7]); 99% (active) in test [2] (setting [8]); 96.8% (active) in test [2] (at 50.0 µM). For the same compound, the growth inhibition in test [3] (setting [7]) was 98% (active); in test [3] (setting [8]), 97% (active); in test [3] (at 50.0 µM), 96.9% (active); in test [4] (setting [7]) it was 92% (active); in test [4] (setting [8]) it was 97% (active); in test [4] (at 50.0 µM) it was 93% (active). Also, the growth inhibition in test [5] (setting [7]) was 95% (active); in test [5] (setting [8]) it was 97% (active); in test [5] (at 50.0 µM), 96.8% (active); in test [6] (setting [7]), 93% (active); in test [6] (setting [8]), 98% (active); in test [6] (at 50.0 µM), 96.4% (active).

`Cc1ccc(NNC2=NC(=S)NC(=O)C2)cc1`: the growth inhibition is 12% in test [1] (setting [7]); 97% (active) in test [1] (setting [8]); 97.5% (active) in test [1] (at 50.0 µM); 8% in test [2] (setting [7]); 98% (active) in test [2] (setting [8]); 96.9% (active) in test [2] (at 50.0 µM). Moreover, the growth inhibition in test [3] (setting [7]) was 18%; in test [3] (setting [8]) it was 97% (active); in test [3] (at 50.0 µM), 80.6% (active); in test [4] (setting [7]) it was -8%; in test [4] (setting [8]), 95% (active); in test [4] (at 50.0 µM), 84.8% (active). The growth inhibition in test [5] (setting [7]) is 9%; in test [5] (setting [8]) it was 97% (active); in test [5] (at 50.0 µM), 97.8% (active); in test [6] (setting [7]), 18%; in test [6] (setting [8]) it was 97% (active); in test [6] (at 50.0 µM), 98.3% (active).

For `COc1ccc2c(c1OC)C1=C(C2=O)c2cc3c(cc2CCN1)OCO3`, the growth inhibition in test [1] (setting [7]) was -4%; in test [1] (setting [8]) it was 76% (active); in test [1] (at 50.0 µM), 23.1%; in test [2] (setting [7]), 0%; in test [2] (setting [8]) it was 86% (active); in test [2] (at 50.0 µM) it was 45.7%. Besides, the growth inhibition in test [3] (setting [7]) is 9%; in test [3] (setting [8]), 92% (active); in test [3] (at 50.0 µM), 61.5%; in test [4] (setting [7]), 2%; in test [4] (setting [8]), 95% (active); in test [4] (at 50.0 µM) it was 40.9%. The growth inhibition in test [5] (setting [7]) was -15%; in test [5] (setting [8]), 51%; in test [5] (at 50.0 µM) it was 68.4%; in test [6] (setting [7]), 8%; in test [6] (setting [8]), 93% (active); in test [6] (at 50.0 µM), 53.1%.

On to `O=C1C(=O)C(Cl)=C(Cl)C(Cl)=C1Cl`, for which the growth inhibition in test [1] (setting [7]) is -3%; in test [1] (setting [8]) it was 97% (active); in test [1] (at 50.0 µM) it was 99.3% (active); in test [2] (setting [7]), 7%; in test [2] (setting [8]) it was 99% (active); in test [2] (at 50.0 µM), 99.7% (active). Moreover, the growth inhibition in test [3] (setting [7]) is 1%; in test [3] (setting [8]), 95% (active); in test [3] (at 50.0 µM) it was 99.5% (active); in test [4] (setting [7]), -12%; in test [4] (setting [8]), 98% (active); in test [4] (at 50.0 µM) it was 98.5% (active). Also, the growth inhibition in test [5] (setting [7]) was -25%; in test [5] (setting [8]), 97% (active); in test [5] (at 50.0 µM), 99.3% (active); in test [6] (setting [7]) it was -7%; in test [6] (setting [8]), 98% (active); in test [6] (at 50.0 µM) it was 99.1% (active).

In the case of `CN(C)CCC(=O)[C@@]1(O)CC[C@H]2[C@@H]3CC=C4C[C@@H](O)CC[C@]4(C)[C@H]3CC[C@@]21C`, the growth inhibition in test [1] (setting [7]) was 25%; in test [1] (setting [8]) it was 70% (active); in test [1] (at 50.0 µM) it was 44.1%; in test [2] (setting [7]), 11%; in test [2] (setting [8]), 63%; in test [2] (at 50.0 µM), 75.4% (active). Moreover, the growth inhibition in test [3] (setting [7]) is 20%; in test [3] (setting [8]), 71% (active); in test [3] (at 50.0 µM) it was 58.1%; in test [4] (setting [7]), 8%; in test [4] (setting [8]), 34%; in test [4] (at 50.0 µM) it was -18%. Further, the growth inhibition in test [5] (setting [7]) is -1%; in test [5] (setting [8]), 59%; in test [5] (at 50.0 µM), 49.1%; in test [6] (setting [7]) it was 16%; in test [6] (setting [8]) it was 68%; in test [6] (at 50.0 µM), 65.5%.
